Data: PubChem BioAssay (NCATS)
Results filed as inconclusive are left out. Active and inactive are the calls of the source. Calls follow the shape of the dose curve; as a rule, active = well fitted cell-killing curve with a large enough effect; inconclusive = small, poorly fitted or top-dose-only effect, or effect the other way; inactive = no such curve, though single readings can be large or run the other way.

experiment: Quantitative High-Throughput drug screen in 47 multiple myeloma cell lines against the NCATS MIPE library collection: FR4_PLB cell viability assay (AID 1918924; also: nearly all actives have a fitted effect of over 35% in size); conditions: FR4_PLB myeloma cells viability, CellTiter-Glo ATP, 48 h; series mostly up to 45.8 µM; viability (% of DMSO control): at the top concentration
Source text: PI: Beverly A. Mock Ph.D.
Laboratory of Cancer Biology and Genetics,
Center for Cancer Research, National Cancer Institute,
National Institute of Health, Bethesda, Maryland
Drug resistance and disease progression are common in multiple myeloma (MM) patients, underscoring the need for new therapeutic combinations. […] We hypothesized that effective combinations would reduce MYC expression and enhance p16 activity. […] These preclinical data identify potentially useful drug combinations for evaluation in drug-resistant MM and reveal potential mechanisms of combined drug sensitivity.
Described herein is the primary MIPE qHTS used to cherrypick compounds. Validated compounds were then further tested for potential synergistic activiy.
[1] Peat TJ, Gaikwad SM, Dubois W, Gyabaah-Kessie N, Zhang S, Gorjifard S, Phyo Z, Andres M, Hughitt VK, Simpson RM, Miller MA, Girvin AT, Taylor A, Williams D, D'Antonio N, Zhang Y, Rajagopalan A, Flietner E, Wilson K, Zhang X, Shinn P, Klumpp-Thomas C, McKnight C, Itkin Z, Chen L, Kazandijian D, Zhang J, Michalowski AM, Simmons JK, Keats J, Thomas CJ, Mock BA. Drug combinations identified by high-throughput screening promote cell cycle transition and upregulate Smad pathways in myeloma. Cancer Lett. 2023 Aug 1;568:216284. doi: 10.1016/j.canlet.2023.216284. Epub 2023 Jun 24. PMID: 37356470; PMCID: PMC10408729.
SEQUENCE No. (e.g., 1, 2, 3, etc.); […] (e.g., Cells, Incubation, Reagent, etc.); VALUE and DESCRIPTION.
1; Cells; 5 uL; white, solid bottom 1536-well Greiner assay plate.
2; Compounds; 23 nL; Kalypsis pin tool (Wako USA) equipped with a 1536-well pin head to transfer to the assay plates.
3; Incubation; 48 hours; 37C incubation.
4; Reagent;5uL; CellTiter Glo (Promega).
5; Detector; 425V; Luminescence; Viewlux PerkinElmer.
NOTES (numbers refer to Sequence numbers above)
1. The cell-based screening methods employed in this study were like those previously published. Briefly, the corresponding myeloma cell lines were screened in 1,536-well plates with 500 cells, 5-uL per well for inhibition of cell viability (assessed by measuring ATP levels with CellTiterGlo).
2. NCATS MIPE 4.0 library of approved and investigational drugs were added using the Kalypsis pin tool. Wells treated with DMSO only for 100% viability and media only wells for 0% viability were used as controls.
3. The assay plates were covered and incubated for 48 hours in a 37C, 5% CO2 incubator with controlled humidity.
4. After 48 hours, CellTilter-GloTM luminescent substrate mix (Promega) reagent was added to the assay plate and plates we incubated for 5 min at room temperature.
5. Signal was measured as median relative luminescence units on a ViewLux (PerkinElmer) multiplate reader.
[1] Heske CM, Davis MI, Baumgart JT, Wilson K, Gormally MV, Chen L, Zhang X, Ceribelli M, Duveau DY, Guha R, Ferrer M, Arnaldez FI, Ji J, Tran HL, Zhang Y, Mendoza A, Helman LJ, Thomas CJ. Matrix Screen Identifies Synergistic Combination of PARP Inhibitors and Nicotinamide Phosphoribosyltransferase (NAMPT) Inhibitors in Ewing Sarcoma. Clin Cancer Res. 2017 Dec 1;23(23):7301-7311. doi: 10.1158/1078-0432.CCR-17-1121. Epub 2017 Sep 12. PMID: 28899971; PMCID: PMC6636827.
Potency is read from the fitted curve at half-maximal effect.

| SMILES | viability (% of DMSO control) | Potency |
| --- | --- | --- |
| Cc1ccc(C(=O)Nc2ccc(S(=O)(=O)O)c3cc(S(=O)(=O)O)cc(S(=O)(=O)O)c23)cc1NC(=O)c1cccc(NC(=O)Nc2cccc(C(=O)Nc3cc(C(=O)Nc4ccc(S(=O)(=O)O)c5cc(S(=O)(=O)O)cc(S(=O)(=O)O)c45)ccc3C)c2)c1 | 120% (inactive) |  |
| COc1ccc(C2CNC(=O)C2)cc1OC1CCCC1 (stereo not given) | 124% (inactive) |  |
| CCN1CCCC1CNC(=O)c1cc(S(=O)(=O)CC)c(N)cc1OC (stereo not given) | 117% (inactive) |  |
| CC[C@@]1(O)C(=O)OCc2c1cc1n(c2=O)Cc2cc3c(CN(C)C)c(O)ccc3nc2-1 |  | 2.64 µM (active) |
| Clc1ccc2nsnc2c1NC1=NCCN1 | 123% (inactive) |  |
| CN(Cc1cnc2nc(N)nc(N)c2n1)c1ccc(C(=O)N[C@@H](CCC(=O)O)C(=O)O)cc1 |  | 37.2 µM (active) |
| CN1CCN(CCCN2c3ccccc3Sc3ccc(Cl)cc32)CC1 |  | 23.5 µM (active) |
| OCCN1CCN(CCCN2c3ccccc3Sc3ccc(C(F)(F)F)cc32)CC1 |  | 23.5 µM (active) |
| Nc1nnc(-c2cccc(Cl)c2Cl)c(N)n1 | 115% (inactive) |  |
| CS(=O)(=O)CCNCc1ccc(-c2ccc3ncnc(Nc4ccc(OCc5cccc(F)c5)c(Cl)c4)c3c2)o1 |  | 14.8 µM (active) |
| NCCS(=O)(=O)O | 114% (inactive) |  |
| Cn1ccc2cc3c(cc21)CCN3C(=O)Nc1cccnc1 | 94% (inactive) |  |
| CC(=O)OCC(CCn1cnc2cnc(N)nc21)COC(C)=O | 117% (inactive) |  |
| NC12CC3CC(CC(C3)C1)C2 | 115% (inactive) |  |
| CC(C)C(=O)Nc1ccc([N+](=O)[O-])c(C(F)(F)F)c1 | 95.1% (inactive) |  |
| CC(C)(C)C(=O)Oc1ccc(S(=O)(=O)Nc2ccccc2C(=O)NCC(=O)O)cc1 | 108% (inactive) |  |
| CN(C)C(=N)N=C(N)N | 119% (inactive) |  |
| COc1ccccc1N1CCN(CC(O)COc2cccc3ccccc23)CC1 (stereo not given) | 98.4% (inactive) |  |
| Clc1ccc2c(c1)C(N1CCNCC1)=Nc1ccccc1O2 | 115% (inactive) |  |
| Cc1cn([C@H]2C[C@H](N=[N+]=[N-])[C@@H](CO)O2)c(=O)[nH]c1=O | 103% (inactive) |  |

| SMILES | viability (% of DMSO control) | Potency |
| --- | --- | --- |
| O=C(CCCN1CCC(O)(c2ccc(Cl)cc2)CC1)c1ccc(F)cc1 | 91.2% (inactive) |  |
| C[C@@H]1CC(=O)NN=C1c1ccc(NN=C(C#N)C#N)cc1 |  | 23.5 µM (active) |
| O=C(c1ccc(OCCN2CCCCC2)cc1)c1c(-c2ccc(O)cc2)sc2cc(O)ccc12 |  | 26.4 µM (active) |
| CN(C)c1nc(N(C)C)nc(N(C)C)n1 | 120% (inactive) |  |
| Cn1cnc2c1c(=O)[nH]c(=O)n2C |  | 26.4 µM (active) |
| CC1(C)O[C@H]2CC(=O)OC[C@]23[C@H]2CC[C@@]4(C)[C@H](c5ccoc5)OC(=O)[C@H]5O[C@]54[C@]2(C)C(=O)C[C@@H]13 | 123% (inactive) |  |
| O=C1c2c(O)ccc(O)c2C(=O)c2c(NCCNCCO)ccc(NCCNCCO)c21 |  | 1.66 µM (active) |
| CN(C)C(=O)C(CCN1CCC(O)(c2ccc(Cl)cc2)CC1)(c1ccccc1)c1ccccc1 |  | 20.9 µM (active) |
| CNCCCC12CCC(c3ccccc31)c1ccccc12 |  | 20.9 µM (active) |
| COc1ccccc1OCC(O)CN1CCN(CC(=O)Nc2c(C)cccc2C)CC1 (stereo not given) | 109% (inactive) |  |
| CCCNCC(O)COc1ccccc1C(=O)CCc1ccccc1 (stereo not given) | 79.9% (inactive) |  |
| CCOC(=O)Nc1ccc(NCc2ccc(F)cc2)nc1N | 93.5% (inactive) |  |
| CCOC(=O)C(C)(C)Oc1ccc(Cl)cc1 | 118% (inactive) |  |
| CN(CCOc1ccc(NS(C)(=O)=O)cc1)CCc1ccc(NS(C)(=O)=O)cc1 | 123% (inactive) |  |
| Cc1cc(C(C)(C)C)cc(C)c1CC1=NCCN1 | 107% (inactive) |  |
| NCCc1cnc[nH]1 | 114% (inactive) |  |
| CN1CCC(=C2c3ccccc3CC(=O)c3sccc32)CC1 | 97.6% (inactive) |  |
| CC1COc2c(N3CCN(C)CC3)c(F)cc3c(=O)c(C(=O)O)cn1c23 (stereo not given) | 129% (inactive) |  |
| C[C@H]1c2cccc(O)c2C(O)=C2C(=O)[C@]3(O)C(O)=C(C(N)=O)C(=O)[C@@H](N(C)C)[C@@H]3[C@@H](O)[C@@H]21 |  | 26.4 µM (active) |
| O=C(Nc1ccc([N+](=O)[O-])cc1Cl)c1cc(Cl)ccc1O |  | 2.09 µM (active) |
